# Screening data: PubChem, National Center for Advancing Translational Sciences (NCATS)
# HPGD inh = blocks human HPGD enzyme activity | purified HPGD, NADH fluorescence kinetic, PGE2 substrate | Potency, µM, for the others: top-dose activity change, negative = inhibition, most hits filed as inhibitors | actives 4.3% (n = 150,000) | AID 894; further: potency means the concentration at half of the fitted maximal effect
# Target sequence (P15428 whole entry, looked up): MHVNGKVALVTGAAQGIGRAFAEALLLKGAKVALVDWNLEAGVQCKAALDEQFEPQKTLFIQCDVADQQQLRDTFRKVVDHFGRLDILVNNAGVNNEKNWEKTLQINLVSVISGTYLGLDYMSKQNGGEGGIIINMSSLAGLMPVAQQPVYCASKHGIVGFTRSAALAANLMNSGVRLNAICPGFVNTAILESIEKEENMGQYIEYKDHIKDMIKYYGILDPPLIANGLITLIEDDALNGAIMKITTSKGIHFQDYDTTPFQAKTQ
#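 20 nM HPGD preincubated 15 min at room temperature with compound in 50 mM Tris-HCl pH 8, 0.01% Tween 20. Started with 1 mM NAD+ and 30 uM prostaglandin E2; NADH fluorescence (360/450 nm) read 5 times over 30-s intervals, last minus first.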
# ALDH1A1 inh = inhibitors of human aldehyde dehydrogenase 1A1; AID 1030; Potency, µM (highest dose often 75.3 µM), for the others: at the highest dose activity, negative = inhibition, usual class: inhibitors; actives 7.3% (n = 220,000); Purified ALDH1A1, NADH fluorescence, propionaldehyde substrate;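 further: potency means the concentration at half of the fitted maximal effect; plate controls were no enzyme wells and a reference inhibitor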
# IMPase cell inh = membrane-permeable compound that blocks inositol monophosphatase; P97697; CHO-M1 cells, IP1 accumulation, HTRF TR-FRET ratio; inhibition (IP1 accumulation), % at 46.1 µM; 120,000 tested, under 10 active; active means well fitted curve in the direction sought with a large enough effect in the signal ratio, not every such curve was filed as active; inconclusive means small, poorly fitted or top-dose-only effect, or a change in a side signal; inactive means no such curve, though single readings can be large or run the other way; the % refers to the signal ratio;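 further: cells stimulated with carbachol in lithium chloride buffer; plate controls were DMSO basal wells for no effect and reference inhibitor wells for full effect; higher means more IMPase inhibition seen as more IP1 and lower FRET ratio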
# Target sequence (P97697 whole entry, looked up): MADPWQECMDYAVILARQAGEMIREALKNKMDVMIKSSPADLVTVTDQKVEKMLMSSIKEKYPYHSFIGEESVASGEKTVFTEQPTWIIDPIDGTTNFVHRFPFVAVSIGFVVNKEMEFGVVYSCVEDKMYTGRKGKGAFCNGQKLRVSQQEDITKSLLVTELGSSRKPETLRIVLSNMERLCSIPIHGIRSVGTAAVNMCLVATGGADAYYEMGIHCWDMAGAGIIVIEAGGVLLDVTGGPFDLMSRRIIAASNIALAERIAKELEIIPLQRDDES
#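 In this qHTS, compounds (final up to 46 uM) act on CHO-M1 cells that are then activated through the M1 receptor with carbachol, in pH 7.4 buffer containing 50 mM LiCl, for 30 min. IP1 accumulation is quantified by the IP-One immunoassay.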
# 12-hLO inh = inhibitors of human 12-lipoxygenase (ALOX12). AID 1452. purified 12-hLO, xylenol orange hydroperoxide absorbance. P18054. actives 0.12% (n = 150,000). Potency, µM (highest dose often 57.1 µM), for inactives: at the top dose activity change, negative = inhibition, hits mostly inhibitors; active means well fitted curve in the direction sought with a large enough effect; inconclusive means small, poorly fitted or top-dose-only effect, or another doubt; inactive means no such curve, though single readings can be large; an effect the other way counts as inactive or inconclusive; further: potency means the concentration at half of the fitted maximal effect; nearly all actives have a fitted effect of over 55% in size
#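 Purified human 12hLO (150 nM), preincubated 15 min with compound, then 40 uM arachidonic acid for 30 min, room temperature, Hepes pH 7.0 with 0.01% Triton X-100. Hydroperoxide detected by ferrous iron/xylenol orange; 573/405 nm absorbance ratio gives reaction progress.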
# IMPase Li cell = cell-permeable IMPase inhibitors with lithium potentiation | CHO-M1 cells, IP1 TR-FRET (IP-One), carbachol + lithium | Potency, µM (series often up to 59.4 µM), for the others: top-dose activity, negative = IMPase inhibition, usual class: inhibitors | actives 0.35% (n = 210,000) | AID 1457; active means well fitted curve in the direction sought with a large enough effect; inconclusive means small, poorly fitted or top-dose-only effect, or another doubt; inactive means no such curve, though single readings can be large; an effect the other way counts as inactive or inconclusive;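 further: IP1 builds up when IMPase is blocked and the TR-FRET signal falls; potency means the concentration at half of the fitted maximal effect; plate controls were basal vehicle for no effect and high inhibitor control for full effect; nearly all actives have a fitted effect of over 50% in size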
#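 Readout is a homogeneous TR-FRET IP1 immunoassay (Ex 320, Em 665 and 620), where raised cytosolic IP1 lowers signal. Cells were CHO-M1 treated 30 min at 37C with test compounds plus a little lithium; AC50 values came from Hill-equation fitting.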
# PNC assembly inh = blocks assembly of the perinucleolar compartment. PC3M PTB-GFP, PNC prevalence imaging, 16 h; stronger effect = lower value. AID 2417. actives 3.1% (n = 140,000). activity change (PNC), negative = inhibition, % at 10 µM;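 active means readout at or below -70, meaning at least 70% loss of cells showing the perinucleolar compartment, a nuclear body marking cancer cells; inconclusive means readout between -30 and a set limit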;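 further: plate controls were DMSO wells for no effect and camptothecin positive control wells for full effect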
#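 PC3M cells stably expressing PTB-GFP, 750–1000 cells/well, treated 16 h at 37 °C with compound (23 nl of library stock), in duplicate. After paraformaldehyde fixation and Hoechst stain, imaged at 20x; PNC prevalence scored by image analysis.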
# Active calls of the source: *; ? = inconclusive; / = no result shown; [ ] = remark or other dose. This is a sample that favours compounds with a hit; in the whole collection about 11% have one here. Unless noted, the call rests on the fitted dose curve; in most records, active means well fitted inhibition curve with a large enough effect (not every such curve was filed as active); inconclusive means small, poorly fitted or top-dose-only effect, or another doubt; inactive means no such curve, though single readings can be large or run the other way. Unless noted, on the % scale 0 is the no-effect control and ±100 the full control effect.
SMILES,HPGD inh,ALDH1A1 inh,IMPase cell inh,12-hLO inh,IMPase Li cell,PNC assembly inh
c1ccc(CNc2cc(-c3cccnc3)ncn2)cc1,/,?,/,/,-3%,/
O=C(NNC(=S)Nc1ccc(F)cc1)C1CC1c1ccc(Cl)cc1 (centres undefined),16µM*,1%,/,-13%,11%,-18
COc1cc(/C=N/NC(=O)c2ccc(COc3cc(C)ccc3C(C)C)cc2)cc(OC)c1O,-26%,-3%,/,-3%,16%,-1
Cc1cc(C)nc(-n2nc(C)cc2NC(=O)CN2CCCC2)n1,/,?,/,/,10%,/
CCOC(=O)C(=O)/C(=C\N(C)C)c1onc(-c2c(F)cccc2Cl)c1C(=O)OC,10µM*,-11%,6[1.84 µM],2%,42%[38.3 µM],30
Cc1ccc(S(=O)(=O)c2nc(-c3ccccc3F)oc2N2CCCCC2)cc1,/,/,0,/,/,/
O=C(CSc1ncc(-c2ccc(Cl)cc2)[nH]1)Nc1ccccc1F,/,/,-1,/,/,/
O=C(Oc1cncc(Cl)c1)c1ccco1,-2%,5%,?,-7%,0%,-81*
COC(=O)CC(NC(=O)c1cccs1)c1ccc(OC)c(OC)c1 (centres undefined),/,2%,/,/,4%,/
CCNc1ncc2nc(-c3ccc(F)cc3)c(=O)n(-c3ccccc3)c2n1,/,?,/,/,-16%,/
Cc1ccc(NC(=O)CCN2C(=O)OC(C)(C)C2(C)O)cc1 (centres undefined),/,15%,/,/,1%,/
COCC(=O)Nc1ccc(S(=O)(=O)NCCc2ccccc2)cc1,-8%,-11%,1,-2%,13%[38.3 µM],-107*
COc1ccccc1NC(=S)NC(=O)/C=C/c1ccco1,28µM*,25µM*,/,?,-4%,4
CCCCC[C@H](O)/C=C/C=C/C=C/[C@H](O)C/C=C\CCCC(=O)O,-1%,4%,/,0%,8%,/
Cc1cc(C)n(-c2cccc(F)n2)n1,/,9%,/,/,-4%,/
CN(C)Cc1ccccc1-c1nccc(NCc2cccs2)n1,2%,8%,/,5%,-7%,/
CCn1nnnc1SCC(=O)N1c2ccccc2CCc2ccccc21,-7%,2µM*,0,0%,21%,?
c1ccc2c(c1)CC(N1CCN(c3cccc4c3OCCO4)CC1)C2,-11%,22µM*,12,?,32%,/
COc1ccc(NC2=NCC(=O)N2c2ccccc2)c(OC)c1,2%,3%,7,-1%,-17%[38.3 µM],-94*
Cc1ccc(C(=O)O)cc1NC(=S)NC(=O)c1ccc(-c2ccccc2)cc1,/,14µM*,/,/,8%,/
Oc1cccc(/C=N/Nc2ncnc3c2ncn3Cc2ccccc2)c1,22µM*,4%,/,1%,6%,-25
Cc1ccc(S(=O)(=O)CC(=O)Nc2ccc(S(=O)(=O)Nc3onc(C)c3C)cc2)cc1,-29%,5%,13,1%,26%[38.3 µM],-21
CN(C)c1ccc(C(=S)NC2CCCCC2)cc1,/,3.5µM*,/,/,6%,/
Cc1nc(N2CCCCC2)sc1C(=O)c1ccc(SCCO)c([N+](=O)[O-])c1,/,13µM*,/,/,15%,/
O=C(/C=C/Nc1cccc([N+](=O)[O-])c1)c1cccs1,-5%,14µM*,12,-1%,4%[38.3 µM],24
O=C(O)Cc1sc(Nc2ccc(Cl)cc2)nc1-c1cccs1,/,1µM*,/,/,9%,/
